Screens: PubChem BioAssay, National Center for Advancing Translational Sciences (NCATS)
Rows were chosen to be rich in hits. Some 12% of all compounds tested hit in one or more screens of this group.
BAZ2B inh = BAZ2B (human) inhibition | AlphaScreen BAZ2B-H3K14Ac peptide displacement | AID 504333 | Q9UIF8 | Potency, µM (series often up to 114 µM), most hits filed as inhibitors | actives 4.4% (n = 360,000); note: nearly all actives have a fitted effect of over 60% in size
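AlphaScreen displacement of biotin-H3(5-23)K14Ac peptide (50 nM final) from BAZ2B (50 nM final) in PBS pH 7.4, 0.01% Tween-20; complex preformed 30 min RT, then compounds (top 110 uM) 30 min RT, beads 20 min dark.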
JMJD2A Tudor inh = blocks the human JMJD2A Tudor domain | AlphaScreen JMJD2A-Tudor / H3K4me3 peptide binding | Potency, µM (titrated, usually from 114 µM), most hits filed as inhibitors | actives 4.4% (n = 390,000) | AID 504339; note: nearly all actives have a fitted effect of over 50% in size
Target sequence (O75164 whole entry, looked up, the tested form may be a part): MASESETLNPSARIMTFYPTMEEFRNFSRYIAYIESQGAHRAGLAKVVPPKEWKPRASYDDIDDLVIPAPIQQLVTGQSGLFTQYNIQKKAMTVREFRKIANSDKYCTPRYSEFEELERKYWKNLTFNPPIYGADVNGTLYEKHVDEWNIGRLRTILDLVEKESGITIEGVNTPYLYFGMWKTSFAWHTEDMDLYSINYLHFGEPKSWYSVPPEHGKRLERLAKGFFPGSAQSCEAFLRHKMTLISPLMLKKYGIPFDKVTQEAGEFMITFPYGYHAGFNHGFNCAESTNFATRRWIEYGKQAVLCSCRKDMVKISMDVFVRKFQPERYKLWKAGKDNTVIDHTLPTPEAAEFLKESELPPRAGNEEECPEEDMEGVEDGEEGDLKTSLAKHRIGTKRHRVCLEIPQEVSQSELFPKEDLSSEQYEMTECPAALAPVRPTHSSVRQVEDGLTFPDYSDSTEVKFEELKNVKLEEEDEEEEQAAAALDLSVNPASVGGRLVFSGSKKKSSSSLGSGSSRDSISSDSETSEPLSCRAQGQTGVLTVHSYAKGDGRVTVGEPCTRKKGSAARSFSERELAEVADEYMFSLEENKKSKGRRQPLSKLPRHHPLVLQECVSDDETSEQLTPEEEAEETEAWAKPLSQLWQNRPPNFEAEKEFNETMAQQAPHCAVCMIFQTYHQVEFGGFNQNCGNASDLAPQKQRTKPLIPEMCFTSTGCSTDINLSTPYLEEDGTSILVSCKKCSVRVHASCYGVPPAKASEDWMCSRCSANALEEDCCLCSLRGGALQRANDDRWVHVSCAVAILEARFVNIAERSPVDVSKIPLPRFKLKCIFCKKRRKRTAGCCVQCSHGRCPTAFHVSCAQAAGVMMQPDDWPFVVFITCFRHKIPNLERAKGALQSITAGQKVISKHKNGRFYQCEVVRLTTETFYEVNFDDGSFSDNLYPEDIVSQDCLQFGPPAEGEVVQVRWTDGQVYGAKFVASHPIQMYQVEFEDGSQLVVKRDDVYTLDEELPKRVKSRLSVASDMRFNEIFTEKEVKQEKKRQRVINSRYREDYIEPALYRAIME
G9a inh = inhibitors of human histone lysine methyltransferase G9a; Potency, µM (highest dose often 102 µM), actives largely listed as inhibitors; actives 8.8% (n = 350,000); G9a H3K9 monomethylation, AlphaScreen, 2 h; AID 504332; note: nearly all actives have a fitted effect of over 75% in size
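Methyltransferase reactions run at room temperature for 2 h (20 nM enzyme, 500 nM biotin-H3K9 peptide, 20 uM SAM) after a 15 min compound preincubation; product detected by AlphaScreen beads and anti-H3K9me1 antibody.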
Sfp inh = Sfp phosphopantetheinyl transferase inhibition; Biochemical Sfp PPTase activity, qHTS; actives 3.5% (n = 310,000); AID 1490; Potency, µM, most hits filed as inhibitors; Q9F4F7;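 note: the enzyme is Sfp with the accession as filed and its product quenches rhodamine fluorescence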
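Sfp 15 nM + cpd, 15 min RT; start w/ rhodamine-CoA 5 uM, BHQ-2-YbbR 12.5 uM (final); 50 mM Hepes pH 7.6, 10 mM MgCl2, 0.01% NP-40, 0.01% BSA; read 525/598 nm at 0 and 30 min.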
HP1b chromo inh = inhibitors of HP1-beta chromodomain binding to methylated histone tails; AlphaScreen HP1-beta / biotin-H3K9me3 peptide binding; Potency, µM (series often up to 114 µM), most hits filed as inhibitors; actives 0.56% (n = 390,000); AID 540317; note: nearly all actives have a fitted effect of over 70% in size
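HP1-beta protein (50 nM final) preincubated 30 min at room temperature with biotinylated H3(1-18)K9me3 peptide (50 nM) in PBS pH 7.4, 0.01% Tween-20, then compound added for 30 min. AlphaScreen streptavidin donor/nickel chelate acceptor beads (10 ug/mL final), 30 min dark, luminescence read.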
PLK1 PBD inh = blocks phosphopeptide binding to human PLK1 polo-box domain; P53350; Plk1 PBD binding of FITC phosphopeptide, fluorescence polarization; Potency, µM, usual class: inhibitors; actives 2.8% (n = 360,000); AID 720504; note: series mostly up to about 57 µM; nearly all actives have a fitted effect of over 65% in size
Hits are given with their value; 0 = inactive; ? = inconclusive; - = no result given; [ ] = another dose, or the depositor's remark. Calls come from the whole dose curve; as a rule, active = well fitted curve in the direction sought with a large enough effect; inconclusive = small, poorly fitted or top-dose-only effect, or another doubt; inactive = no such curve, though single readings can be large; an effect the other way counts as inactive or inconclusive.

SMILES | BAZ2B inh | JMJD2A Tudor inh | G9a inh | Sfp inh | HP1b chromo inh | PLK1 PBD inh
Cc1nc(-c2cccc(F)c2)sc1CCNC(=O)c1c(F)cccc1Cl | 0 | 0 | 0 | - | 0 | -
Cc1c(Cl)cccc1NC(=O)N1CCN(Cc2cc(=O)n3nc(-c4ccccc4F)sc3n2)CC1 | 0 | 0 | 0 | - | 0 | -
COc1ccc(-n2c(C)c(C)c3c(N)ncnc32)cc1 | ? | 0 | 0 | 0 | 0 | 0
CN(CC(O)COCc1ccccc1F)C1CCCCC1 (stereo not given) | 0 | 0 | 0[12.7 µM] | 0 | 0 | 0
O=C(COC(=O)c1cc(-c2cccs2)nn1-c1ccccc1)Nc1ccc(Cl)c([N+](=O)[O-])c1 | 0 | 0 | 39.8µM | 0 | 0 | 0
O=C(NCc1cccs1)C1CCCN(C(=O)Nc2ccccc2)C1 (stereo not given) | 0 | 0 | 0 | 0 | 0 | 0
CN1C(=O)C2(c3ccccc31)N(c1ccccc1)C(=O)CS2(=O)=O (stereo not given) | 0 | 0 | 0 | - | 0 | -
COC(=O)[C@]1(C)CCC[C@]2(C)c3ccc(C(C)C)cc3C(=O)CC12 (stereo not given in full) | - | - | - | 0 | - | -
COc1ccc(N2CCN(C(=O)C3CCN(c4nc5ccc(C)cc5[nH]4)CC3)CC2)cc1 | 0 | 0 | ? | - | 0 | -
Cc1c(Cc2ccccc2)[n+](=O)c2ccccc2n1[O-] | - | - | - | - | - | 0
O=C(O)c1cccnc1SCC(=O)N1CCCc2ccccc21 | 79µM | ? | 0 | 0 | 0 | 0
CC(=O)c1cccc(CN(C)CC2CCCN(CCc3ccccc3C)C2)c1 (stereo not given) | ? | 0 | 0 | 0 | 0 | 0
Cc1ccc(Cl)cc1N1CCN(S(=O)(=O)c2c(C)[nH]c(=O)[nH]c2=O)CC1 | 0 | 0 | 0[12.7 µM] | 0 | 0 | 0
Cc1cnc(CNc2ncncc2-c2ccc3c(c2)OCO3)cn1 | - | - | 0[0.501 µM] | 0 | - | -
Cc1ccc(-c2cc(C(F)(F)F)n3ncc(-c4ccc(Cl)cc4)c3n2)cc1 | 0 | 0 | 0 | - | 0 | -
COc1ccc(NC(=O)CN(C)C(=O)c2cccnc2Sc2ccc(C)c(C)c2)cc1 | 0 | 0 | 0 | - | 0 | 0
COC(=O)c1c(NC(=S)Nc2ccc(CC(=O)O)cc2)sc(C)c1C | 0 | 0 | 8.91µM | 0 | 0 | ?
CCC(C)NCCOCCOc1ccc(Br)cc1 (stereo not given) | 79.4µM | 11.2µM | ? | ? | ? | 0
COc1ccc(C2=N[C@H](c3ccccc3)CO2)cc1 | - | - | 0 | ? | - | -
O=C(CN1C2=NCCCN2c2ccccc21)c1ccc([N+](=O)[O-])cc1 | 0 | 0 | 40µM | 0 | 0 | 0
CC(Oc1cc2oc(=O)c3c(c2cc1Cl)CCCC3)C(=O)NCCN1CCOCC1 (stereo not given) | 0 | ? | 0 | 0 | 0 | 24µM
Cc1ccc(OCC(=O)O/N=C(\N)Cc2ccc(Cl)cc2)cc1 | 0 | ? | 0 | 0 | 0 | 2.67µM
CC(=O)Nc1ccc(C2C(=O)c3ccccc3C2=O)cc1 | 0 | 0 | 50µM | 0 | 0 | 0
COC(=O)c1ccc(CN2CCCC(C(=O)c3ccccc3OC)C2)cc1 (stereo not given) | 0[0.457 µM] | 0 | - | 0 | 0 | 0
CN(C)c1ccc(-c2nn3c(-c4ccc(Cl)cc4Cl)nnc3s2)cc1 | 0 | - | 14µM | 0 | - | -
SMILES | BAZ2B inh | JMJD2A Tudor inh | G9a inh | Sfp inh | HP1b chromo inh | PLK1 PBD inh
Cc1ccc(-c2ccc3nnc(SCC(N)=O)n3n2)cc1 | 0 | 0 | 45µM | 0 | 0 | 0
Oc1c(N=NC(=S)Nc2ccccc2F)c2ccccc2n1Cc1ccccc1F | 0 | ? | 11.2µM | 0 | ? | 0
CCNc1ccc(Br)cc(C(=O)/C=C/c2ccc(Cl)cc2Cl)c1=O | 45µM | 45µM | 8.9µM | 22µM | ? | ?
Cc1ccc(CNC(=O)CSc2nnc(C)c3c(C)n(-c4ccccc4)nc23)cc1 | 0 | 0 | 0 | - | 0 | -
Cc1ccc(NC(=O)/C(=C\c2ccco2)NC(=O)c2ccco2)cc1 | 0 | ? | 28.2µM | 0 | 0 | 0
S=c1[nH]nc(-c2ccc(Br)cc2)n1Cc1ccco1 | ? | 56.2µM | 0.398µM | 0 | 0 | 0
CC(C)CN1CCC2(CC1)CCN(C(=O)c1cccn1C)CC2 | - | - | 0[12.7 µM] | 0 | - | -
CC(C)(Cc1ccc(O)cc1)NC(=O)SCc1ccccc1 | 0 | 0 | - | 0 | 0 | 0
Cc1ccc(-c2nc3sc(C(N)=O)c(N)c3c3c2CCCC3)cc1 | 0 | 0 | 0 | 40µM | 0 | 0
O=C(NCCCNCCCNC(=O)c1ccc(/C=N/O)nc1)c1ccc(/C=N/O)nc1 | 1.41µM | 5.62µM | - | 14.1µM | 0 | 0
